# Assay outcomes (PubChem)
# Most compounds without a hit are left out; they make up all but 19% or so of the library.
# DT40 TDP1 CPT – qHTS for Inhibitors of human tyrosyl-DNA phosphodiesterase 1 (TDP1): qHTS in cells in presence of CPT; chicken DT40 Tdp1-/-;hTDP1 cells + 20 nM CPT, ATP luminescence, 48 h; Potency, µM (highest dose often 46.2 µM), without a hit: at the highest dose activity change, negative = growth inhibition, hits mostly inhibitors; 12% of 420,000 active; AID 686979, 2013; further: potency means the concentration at half of the fitted maximal effect; nearly all actives have a fitted effect of over 55% in size
#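 Cell growth measured by CellTiter-Glo luminescence after a minimum 48 h, 37 C compound exposure with 20 nM CPT in Tdp1-knockout DT40 cells stably expressing hTDP1, seeded 400/well; qHTS titration format.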
# TDP1 cell noCPT – qHTS for Inhibitors of human tyrosyl-DNA phosphodiesterase 1 (TDP1): qHTS in cells in absence of CPT; DT40 Tdp1-/- hTDP1 cells, no CPT, ATP luminescence, 48 h; Potency, µM (titrated, usually from 46.2 µM), inactives show top-dose activity change, negative = growth inhibition, usual class: inhibitors; 15% of 420,000 active; AID 686978, 2013; further: potency means the concentration at half of the fitted maximal effect; nearly all actives have a fitted effect of over 55% in size
#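 Readout: luminescence from CellTiter-Glo after 30 min in the dark at RT. Cells: DT40 Tdp1-/- with stable hTDP1, 400/well. Exposure: compounds alone, ≥48 hr, 37 °C.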
# HT1080NT lethal – qHTS for induction of synthetic lethality in tumor cells producing 2HG: qHTS for the HT-1080-NT fibrosarcoma cell line | 1.6% of 360,000 active | Potency, µM (series often up to 46.1 µM), without a hit: at the top dose activity, negative = less viability, usual class: cytotoxic | HT-1080-NT fibrosarcoma viability, CellTiter-Glo ATP luminescence, 48 h;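 further: NT is the 2HG producing partner of a matched IDH1 knockdown line; potency means the concentration at half of the fitted maximal effect; 0% = DMSO-treated cells and -100% = media-only wells without cells; nearly all actives have a fitted effect of over 55% in size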
#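 HT-1080-NT; 750 cells/well; 5% FBS RPMI; 48 h compound, 37 degrees C; CellTiter-Glo luminescence; curve fitting and curve-class assignment.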
# uPA surface inh – qHTS for Inhibitors of Cell Surface uPA Generation | 0.31% of 330,000 active | cell surface uPA generation assay, qHTS | Potency, µM (titrated, usually from 38.3 µM), inactives show at the highest dose activity change, negative = inhibition, actives largely listed as inhibitors; active means well fitted inhibition curve with a large enough effect; inconclusive means small, poorly fitted or top-dose-only effect; inactive means no such curve, though single readings can be large or run the other way; tested in mouse RAW 264.7 cells; further: potency means the concentration at half of the fitted maximal effect; nearly all actives have a fitted effect of over 55% in size
# HT1080 IDH1KD tx – qHTS for induction of synthetic lethality in tumor cells producing 2HG: qHTS for the HT-1080-IDH1KD cell line. 2% of 360,000 active. HT-1080 IDH1 knockdown viability, ATP luminescence, 48 h. Potency, µM (titrated, usually from 46.1 µM), without a hit: top-dose activity, negative = toxicity, actives largely listed as cytotoxic. AID 686971, 2013;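 further: potency means the concentration at half of the fitted maximal effect; 0% = DMSO wells and -100% = cell-free medium wells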
#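 CellTiter-Glo luminescence after 48 h compound exposure at 37 degrees C of IDH1-knockdown HT-1080 cells in 5% FBS RPMI. %Activity scaled between DMSO wells and cell-free media wells, with curves fitted and assigned curve classes.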
# IL1B secr inh – qHTS for Inhibitors of Inflammasome Signaling: IL-1-beta AlphaLISA Primary Screen | THP-1 LPS/ATP IL-1B secretion, AlphaLISA, 16 h; active compounds read low | activity change, % at 57.5 µM | 4.7% of 360,000 active; in the data active means activity change below about -50%; inconclusive means mostly about -30% to -49%
#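 THP-1 cells pretreated 1 hr with compounds (up to 57.5 uM final), then stimulated with LPS (250 ng/mL final) plus ATP (1.25 mM final); secreted IL-1B measured by AlphaLISA after 16 hr, decreased signal indicating inhibition.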
# The depositor's hits bear a star; ? = inconclusive; · = not tested or not shown; [ ] = dose if it differs, or a comment. Unless noted, the call rests on the fitted dose curve; in most records, active means well fitted curve in the direction sought with a large enough effect; inconclusive means small, poorly fitted or top-dose-only effect, or another doubt; inactive means no such curve, though single readings can be large; an effect the other way counts as inactive or inconclusive. Unless noted, on the % scale 0 is the no-effect control and ±100 the full control effect.
SMILES,DT40 TDP1 CPT,TDP1 cell noCPT,HT1080NT lethal,uPA surface inh,HT1080 IDH1KD tx,IL1B secr inh
O=C(COC(=O)c1ccc(S(=O)(=O)NCc2ccco2)cc1)c1ccccc1,9.9%,-19.2%,9.8%,3.1%,8.5%,17.9
CCCC1=Nc2cc(C(=O)NC3CCCC3)ccc2Sc2ccc(C)cc21,1.46µM*,1.03µM*,·,·,·,·
CCn1cc(C(=O)NCc2ccc(Cl)cc2)c(=O)c2cc(S(=O)(=O)N3CCOCC3)ccc21,20.6µM*,23.1µM*,-10.3%,11.5%,-0.6%,-1.5
Cc1cc(C(=O)NCCC2=CCCCC2)c(C)o1,?,18.4µM*,4.7%[9.24 µM],·,?,-24.7
CN(C(=O)c1c2c(nc3ccccc13)C(=O)N(C1CCCCC1)C2)c1ccc(F)cc1,-11.9%,-6.0%,·,·,·,·
O=C(NCC(c1ccc(F)cc1)N1CCOCC1)c1ccc(OCc2ccccc2)cc1 (stereo not drawn),18.4µM*,20.6µM*,0.0%,12.7%,2.5%,-20.5
Cc1cccc([C@@H]2CN(C)CCc3c2cc(O)c(O)c3Cl)c1,-66.3%,?,·,·,·,·
COc1ccccc1[C@H]1C(c2cccc(C)c2)=NN(c2ccccc2)[C@@H]1CO,?,?,?,?,?,-16.1
CCC1=Nc2cc(C(=O)N3CCCCC3)ccc2Sc2ccc(C)cc21,-24.4%,?,21.7%,3.5%,4.3%,4.3
O=C1[C@@H]2Cc3c([nH]c4ccccc34)C(c3ccccc3)N2C(=O)CN1C1CC1 (stereo partly drawn),?,?,-5.3%,-0.6%,-5.6%,?
O=C(O)c1cccc(NC(=O)c2cccc(S(=O)(=O)N3CCc4ccccc4C3)c2)c1,-5.9%,15.1%,-0.7%,4.0%,-1.5%,0.0
NC1=NC[C@H](c2ccccc2)N1CCc1cc(C(F)(F)F)cc(C(F)(F)F)c1,18.4µM*,20.6µM*,?,-8.4%,?,?
CN(C)CCNC(=O)c1coc(=O)c(Br)c1,2.31µM*,5.8µM*,-1.5%,2.1%,-3.6%,-10.3
CCN1CCN(c2ccc(S(=O)(=O)N3CCCCC3)cc2NC(=O)/C=C/c2ccc([N+](=O)[O-])cc2)CC1,?,?,?,-11.8%,16.4µM*,-98.5*
Fc1ccccc1OCC1CCCN(Cc2nc(CC3CC3)no2)C1 (stereo not drawn),-12.6%,-17.4%,8.9%,-0.5%,6.8%,6.3
O=[N+]([O-])c1ccc(Oc2ccc(S(=O)(=O)N3CCCCC3)cc2)cc1,16.4µM*,14.6µM*,0.9%,-3.4%,8.3%,-6.8
COc1cc(CC(CC(=O)c2ccc3c(c2)OCO3)C(=O)O)cc(OC)c1OC (stereo not drawn),14.5%,1.0%,15.9%,0.4%,2.2%,14.3
O=C(NCCN1CCC(n2c(=O)[nH]c3ccccc32)CC1)N1c2ccccc2Sc2ccccc21,?,16.4µM*,-11.8%,·,-14.1%,-2.1
Cc1ccc([C@H]2C[C@@H](n3cc(COC(=O)c4ccccc4)nn3)[C@H](O)CN2C(=O)C2CCCCC2)cc1,?,20.6µM*,-11.9%,·,-5.7%,-23.7
O=C(C1CCC(=O)N(C2CCCCCC2)C1)N1CCN(c2ccccc2Cl)CC1 (stereo not drawn),?,20.6µM*,?,1.9%,0.8%,13.2
O=C(c1ccc2c3n(nc2c1)-c1ccccc1CO3)N1CCOCC1,8.2µM*,9.2µM*,8.2µM*,7.08µM*,23.1µM*,-19.0
COc1ccc([C@H]2C[C@H](O)[C@@H](n3cc(COC(=O)c4ccccc4)nn3)CN2CC2CCCCC2)cc1,23.1µM*,23.1µM*,?,·,?,-8.8
CCN1CCN(Cc2ccc(NC(=O)c3cc(NC(=O)C(=O)c4c[nH]c5ccccc45)cc(OC)c3)cc2C(F)(F)F)CC1,23.1µM*,20.6µM*,16.4µM*,?,?,-79.6*
COc1ccc(C2/C(=C(/O)c3ccc(Br)cc3)C(=O)C(=O)N2C)cc1 (stereo not drawn),14.5%,-2.0%,3.1%,-5.2%,1.0%,10.7
Cc1noc(C)c1COC(=O)c1ccc(S(=O)(=O)NCc2ccco2)cc1,16.4µM*,?,-5.0%,-7.3%,-9.5%,-3.9
COCc1[nH][nH]c(=O)c1/C=N/N1CCOCC1,3.6%,14.3%,9.9%,13.9%,6.4%,3.7
CCCCn1c(=O)[nH]c(=O)c2c1nc(Cn1ncc(Cl)c(Cl)c1=O)n2CCC,4.61µM*,2.59µM*,8.2µM*,6.6%,11.6µM*,-104.0*
